Assay results from PubChem BioAssay (NCATS).
Where “and” joins values, the source holds several entries; their conditions need not be identical. Equal entries are not always repeated. Records with an inconclusive call do not appear. Calls of active or inactive are those of the source. The call rests on the fitted dose curve; in most records, active means well fitted inhibition curve with a large enough effect; inconclusive means small, poorly fitted or top-dose-only effect; inactive means flat fitted curve, though single readings scatter.

Key:
Test in all cases: qHTS profiling for inhibitors of Plasmodium falciparum proliferation (AID 504749); further: nearly all actives have a fitted effect of over 60% in size
Details in all cases: P. falciparum in erythrocytes, SYBR Green DNA, 72 h; series mostly up to 28.7 µM
[1] = test system: CP297
Method in brief: (§1)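 Infected RBCs, 0.3% parasitemia/2.5% Hct final; cpd 72 h, 37 C, 5% CO2; lysis buffer with saponin/triton/SYBR Green I, o/n RT dark; FI 485/535; norm. to artemisinin (0.29 uM) and DMSO.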

[2] = test system: CP305
Method in brief: as §1

[3] = test system: CP315
Method in brief: as §1

[4] = test system: CP329
Method in brief: as §1

[5] = test system: DIV14
Method in brief: as §1

[6] = test system: DIV17
Method in brief: as §1

[7] = test system: CP291
Method in brief: as §1

[8] = test system: CP325
Method in brief: as §1

[9] = test system: CP335
Method in brief: as §1

[10] = test system: DFO2036
Method in brief: as §1

Measured: Potency
Potency means the concentration at half of the fitted maximal effect.

O=C(CCN1CCN(CCO)CC1)N1c2ccccc2Sc2ccc(C(F)(F)F)cc21
inactive: [1] | [2] | [3] | [4]
active: [5] 9.53 µM | [6] 9.53 µM

CCCOC(=O)c1ccc(O)cc1
inactive: [7] | [1] | [2] | [3] | [8] | [4] | [9] | [10] | [5] | [6]

COc1cc(CNC(=O)CCCC/C=C/C(C)C)ccc1O
inactive: [7] | [1] | [2] | [3] | [8] | [4] | [9] | [10] | [5] | [6]

COc1cc2c3cc1Oc1cc(ccc1O)C[C@@H]1c4c(cc(OC)c(O)c4Oc4ccc(cc4)C[C@@H]3N(C)CC2)CC[N+]1(C)C
inactive: [7] | [1] | [2] | [3] | [8] | [4] | [9] | [10] | [5] | [6]

CCC1C(=O)OCC1Cc1cncn1C (configuration not stated)
inactive: [7] | [1] | [2] | [3] | [8] | [4] | [9] | [10] | [5] | [6]

NC(=O)C(c1ccccc1)(c1ccccc1)[C@@H]1CCN(CCc2ccc3c(c2)CCO3)C1
active: [5] 7.57 µM | [6] 10.7 µM
inactive: [3] | [8]

Cc1c(Nc2ncccc2C(=O)O)cccc1C(F)(F)F
inactive: [7] | [1] | [2] | [3] | [8] | [4] | [9] | [10] | [5] | [6]

CC(C(=O)O)c1ccc2c(c1)[nH]c1ccc(Cl)cc12 (configuration not stated)
inactive: [7] | [1] | [2] | [3] | [8] | [4] | [9] | [10] | [5] | [6]

Cc1cc(O)c2ccccc2c1O
inactive: [7] | [1] | [2] | [3] | [8] | [4] | [10]

COC(=O)C1=C(C)NC(C)=C(C(=O)OCC(C)C)C1c1ccccc1[N+](=O)[O-] (configuration not stated)
active: [7] 12 µM | [1] 16.9 µM | [8] 12 µM | [5] 10.7 µM

CN1[C@@H]2CC[C@H]1CC(OC(c1ccccc1)c1ccccc1)C2 (some centres not stated)
inactive: [1] | [3] | [8] | [4]
active: [10] 12.6 µM | [5] 2.39 µM and 1.9 µM | [6] 5.36 µM and 4.26 µM

Nc1c(CC(=O)O)cccc1C(=O)c1ccc(Br)cc1
inactive: [7] | [2] | [3] | [8] | [4] | [9] | [10] | [5] | [6]

CCCCC[C@H](O)/C=C/[C@@H]1[C@@H](C/C=C\CCCC(=O)O)[C@@H](O)C[C@H]1O
inactive: [7] | [1] | [2] | [3] | [8] | [4] | [10] | [5] | [6]

CCCC(=O)OC[C@@H](OC(=O)CCC)[C@@H](OC(=O)CCC)[C@H](Cn1c2nc(=O)[nH]c(=O)c-2nc2cc(C)c(C)cc21)OC(=O)CCC
inactive: [7] | [1] | [3] | [8] | [4] | [5]

CC(N)C(=O)OC(C)(C)Cc1ccc(Cl)cc1 (configuration not stated)
inactive: [3]
active: [1] 9.53 µM | [5] 9.53 µM | [6] 8.49 µM

Cc1[nH]cnc1CN1CCc2c(c3ccccc3n2C)C1=O
inactive: [7] | [1] | [2] | [3] | [8] | [4] | [9] | [10] | [6]

CCOc1ccc2nc(S(N)(=O)=O)sc2c1
inactive: [1] | [2] | [3] | [8] | [4] | [9] | [10] | [5] | [6]

Nc1cc(-c2ccncc2)c[nH]c1=O
inactive: [7] | [1] | [2] | [3] | [8] | [4] | [9] | [10] | [6]

O=c1[nH]c2ccccc2n1CCCN1CCN(C(c2ccccc2)c2ccccc2)CC1
active: [5] 13.5 µM | [6] 13.5 µM
inactive: [3]

O=C(O)c1ccccc1Nc1cccc(C(F)(F)F)c1
inactive: [7] | [1] | [2] | [3] | [8] | [4] | [9] | [10] | [6]

Clc1ccccc1-c1nc(-c2ccncc2)no1
inactive: [7] | [1] | [2] | [3] | [8] | [4] | [9] | [10]
active: [6] 15.1 µM

CCCCCCCCCCCC(=O)[O][Sn]([CH2]CCC)([CH2]CCC)[O]C(=O)CCCCCCCCCCC
inactive: [7] | [1] | [2] | [3] | [8] | [4] | [9] | [10] | [5] | [6]

COc1cc(/C=C/C(=O)CC(=O)/C=C/c2ccc(O)c(OC)c2)ccc1O
active: [1] 13.5 µM | [5] 16.9 µM | [6] 13.5 µM

Cc1nc2ccccc2n1Cc1ccc(Cl)cc1
inactive: [7] | [1] | [2] | [3] | [5] | [6]

N=c1ccn2c(n1)O[C@H]1[C@H](O)[C@@H](CO)O[C@H]12
inactive: [7] | [2] | [3] | [8] | [4] | [9] | [10] | [5] | [6]
